# Measured values: PubChem BioAssay (Tox21)
# Records with an inconclusive call do not appear. Unmarked numbers belong to inactive results. Calls of active or inactive are those of the source. Calls come from the whole dose curve; as a rule, active = well fitted activation curve with a large enough effect; inconclusive = small, poorly fitted or top-dose-only effect; inactive = flat fitted curve, though single readings scatter.
# Assay: qHTS assay to identify small molecule phospholipidosis (PLD) inducers (AID 1259344)
# Conditions: HepG2 phospholipidosis, LipidTOX Red imaging, 24 h; series mostly up to 38.3 µM; PLD induction: at the top concentration
# Outline: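 HepG2 cells, 900/well, treated with compound plus LipidTOX Red for 24 h at 37 C; amiodarone positive and DMSO negative controls. Fixed with paraformaldehyde/Hoechst, then high-content imaging scored LipidTOX pit count and integrated intensity per well and per cell.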
# % is set by controls: 0 for no effect and ±100 for the full control effect; potency is the fitted concentration of half-maximal effect.
Compound,PLD induction,Potency
CC(=O)OCC(=O)[C@@]1(O)CC[C@H]2[C@@H]3C[C@H](C)C4=CC(=O)C=C[C@]4(C)[C@H]3[C@@H](O)C[C@@]21C,-0.177%,
Cc1onc(-c2c(F)cccc2Cl)c1C(=O)N[C@@H]1C(=O)N2[C@@H]1SC(C)(C)[C@@H]2C(=O)O,,inactive
CNCCC=C1c2ccccc2CCc2ccccc21,,10 µM (active)
NC(N)=NCC1COC2(CCCCC2)O1 (configuration not stated),-0.62% [at 15.5 µM],
N=C(N)n1cccn1,-0.953%,
O=C1CCC(c2ccc(-n3ccnc3)cc2)=NN1,-0.849%,
COC1=C(OC)C(=O)C(C/C=C(\C)CC/C=C(\C)CC/C=C(\C)CC/C=C(\C)CC/C=C(\C)CC/C=C(\C)CC/C=C(\C)CC/C=C(\C)CC/C=C(\C)CCC=C(C)C)=C(C)C1=O,,inactive
O=C(O)c1ccccc1[O-].O=C(O)c1ccccc1[O-].[Zn+2],-2.38%,
CO[C@H]1C[C@@H]2CC[C@@H](C)[C@@](O)(O2)C(=O)C(=O)N2CCCC[C@H]2C(=O)O[C@H]([C@H](C)C[C@@H]2CC[C@@H](O)[C@H](OC)C2)CC(=O)[C@H](C)C=C(C)[C@@H](O)[C@@H](OC)C(=O)[C@H](C)C[C@H](C)/C=C/C=CC=C1C,,inactive
O=C(O)Cc1nn(Cc2ccc(Br)cc2F)c(=O)c2ccccc12,-1.23%,
C[N+]1(CCCCC[N+]2(C)CCCC2)CCCC1,-0.372%,
O=C1c2ccccc2C(=O)C1c1ccc(F)cc1,1.02%,
C[C@H](Cc1ccc(O)c(O)c1)[C@@H](C)Cc1ccc(O)c(O)c1,-1.08%,
NCC1CCC(C(=O)O)CC1 (configuration not stated),2.82% [at 15.5 µM],
C[C@@H]1O[C@@H]1P(=O)(O)O,0.45%,
CN[C@H](CC(C)C)C(=O)N[C@H]1C(=O)N[C@@H](CC(N)=O)C(=O)N[C@H]2C(=O)N[C@H]3C(=O)N[C@H](C(=O)N[C@@H](C(=O)O)c4cc(O)cc(O)c4-c4cc3ccc4O)[C@H](O)c3ccc(c(Cl)c3)Oc3cc2cc(c3O[C@@H]2O[C@H](CO)[C@@H](O)[C@H](O)[C@H]2O[C@H]2C[C@](C)(N)C(O)[C@H](C)O2)Oc2ccc(cc2Cl)[C@H]1O (some centres not stated),,inactive
c1ccc(-n2cnnn2)cc1,-0.359%,
CS(=O)(=O)c1ccc([C@@H](O)[C@@H](COC(=O)CN)NC(=O)C(Cl)Cl)cc1,0.141%,
CNC(=O)C[C@@H](N)C(=O)N[C@@H](C(=O)N[C@@H]1C(=O)N2[C@@H]1SC(C)(C)[C@@H]2C(=O)O)c1ccc(O)cc1,-0.107%,
CCOc1ccc(S(=O)(=O)O)c2cccnc12,-0.0145%,
O=C(O)c1cc(=O)c2c3nc4ccccc4oc-3cc(=O)c2[nH]1,-1.09%,
CON=C1C[C@]2(C[C@@H]3C[C@@H](C/C=C(\C)C[C@@H](C)/C=C/C=C4\CO[C@@H]5[C@H](O)C(C)=C[C@@H](C(=O)O3)[C@]45O)O2)O[C@H](/C(C)=C/C(C)C)[C@H]1C,,inactive
O=C(O)/C=C/C(O)c1ccc(Cl)cc1 (configuration not stated),-0.396%,
C=CC1=C(C(=O)O)N2C(=O)[C@@H](NC(=O)/C(=N\O)c3csc(N)n3)[C@H]2SC1 (stereo in doubt),,inactive
NC(N)=NCCCCN=C(N)N,-6.42%,
Cc1c(O)c(=O)ccn1C,0.0699%,
CCCCCCOC(=O)c1cccnc1,-0.444%,
